Screening results deposited in PubChem BioAssay by The Scripps Research Institute Molecular Screening Center.
ssDAF12 agonist: activates DAF-12 receptor from parasite S. stercoralis; HEK293 ssDAF-12/GRIP1 lit1-tk-luc reporter, luminescence; % of 3 µM dafachronic acid response; activation, % at 6.8 µM; 1% of 370,000 active;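 active means activation above the mean over all tested compounds plus 3 SD, cut at about 0.9% in these data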;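 further: 0% = DMSO-only wells and 100% = 3 µM delta7-dafachronic acid wells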
hcDAF12 agonist: H. contortus DAF-12 activation, primary screen; 1.4% of 370,000 active; AID 652067; activation, % at 6.8 µM; HEK293 hcDAF-12 lit1-tk-luc reporter, luminescence; 0% DMSO, 100% Δ7-dafachronic acid;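 active means activation above the mean of all tested compounds plus 3 SD, cut at about 5.5% in these data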;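 further: 100% = response to 3 µM Δ7-dafachronic acid high control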
DAX1 inh-1: blocks DAX1 repression of SF-1 activated StAR promoter. HEK293T StAR-luciferase reporter, SF-1/DAX-1 repression relief. 1.1% of 370,000 active. inhibition, % at 6.8 µM;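 active means inhibition above the mean over all tested compounds plus 3 SD, cut at about 3.6% in these data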;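 further: 0% = DAX-1 cells with DMSO and 100% = cells lacking DAX-1 with DMSO; higher inhibition means more luminescence from relief of DAX-1 repression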
DAX1 inh-2: inhibitors of human orphan nuclear receptor DAX1 (NR0B1); P51843; HEK293 Gal4-DAX1 luciferase reporter, luminescence; inhibition, % at 6.75 µM; 0.99% of 340,000 active; AID 504766;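 active means inhibition above the mean over all tested compounds plus 3 SD, cut at about 4.2% in these data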;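 further: 0% = DAX1-transfected cells with DMSO and 100% = empty-vector control cells with DMSO; inhibition shows as a rise in luminescence from relieved DAX1 repression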
hgDAF-12 ag: activates the H. glycines DAF-12 receptor ligand-binding domain; HEK293 GAL4-hgDAF12 UAS-luciferase reporter, agonist luminescence; normalized to butyrate control; activation, % at 6.8 µM; 1.8% of 370,000 active;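 active means activation above a cutoff set at the mean of all screened compounds plus 3 SD, cut at about 10% in these data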;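 further: 0% = DMSO wells and 100% = sodium butyrate wells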
LXRb hcDAF ctr: LXR-beta agonism as hcDAF-12 counter-screen | shares compounds with hcDAF12 agonist | HEK293 Gal4-LXR tk-luc reporter, luminescence, 24 h; normalized: DMSO 0%, positive control 100% | activation, % at 6.8 µM | 3,400 tested, under 10 active;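 active means mean percent activation of the reporter above a cutoff set as the average over tested compounds plus their standard deviation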
Target sequence (P55055 whole entry, looked up, the tested form may be a part): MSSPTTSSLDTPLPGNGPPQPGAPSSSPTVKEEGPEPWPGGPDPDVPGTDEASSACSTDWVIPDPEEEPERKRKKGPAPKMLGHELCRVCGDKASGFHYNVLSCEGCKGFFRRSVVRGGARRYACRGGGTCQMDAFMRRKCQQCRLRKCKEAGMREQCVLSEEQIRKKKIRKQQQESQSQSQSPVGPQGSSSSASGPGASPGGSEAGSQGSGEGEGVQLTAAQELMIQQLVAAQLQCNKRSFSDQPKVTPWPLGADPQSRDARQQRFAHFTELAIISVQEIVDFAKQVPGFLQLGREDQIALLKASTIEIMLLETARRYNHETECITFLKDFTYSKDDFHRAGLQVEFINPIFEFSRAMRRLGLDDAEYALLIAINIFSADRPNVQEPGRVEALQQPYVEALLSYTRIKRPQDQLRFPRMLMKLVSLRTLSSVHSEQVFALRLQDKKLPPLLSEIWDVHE
hcDAF12 ag: hcDAF-12 agonism, confirmation assay; shares compounds with hcDAF12 agonist; HEK293 hcDAF-12 lit1-tk-luc reporter, luminescence; % of Δ7-dafachronic acid response; activation, % at 6.8 µM; 61% of 3,400 active;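 active means mean activation across triplicate tests above the threshold derived from the earlier primary screen, cut at about 5.5% in these data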;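 further: 0% = DMSO only wells and 100% = 3 µM Δ7-dafachronic acid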
Numbers without * were called inactive; x = not tested or not shown. Compounds with a hit are over-represented: about 4.1% of the library has one in this group of screens.

SMILES	ssDAF12 agonist	hcDAF12 agonist	DAX1 inh-1	DAX1 inh-2	hgDAF-12 ag	LXRb hcDAF ctr	hcDAF12 ag
Cc1cccc(C)c1Nc1nnc(SCc2nc3ccccc3s2)s1	0.9*	12*	2	0	13*	1	11*
O=C(COCc1ccccc1)N1CCC(Oc2cccnc2)CC1	0	1	3	x	5	x	x
CCCOc1ccc(N2C(=O)CC(N(CCCO)C(=O)CC)C2=O)cc1 (configuration not stated)	-1	-2	0	1	0	x	x
N#C/C(=C/c1ccc(N2CCOCC2)o1)c1nc2ccccc2[nH]1	1	6.8*	2	3	2	2	8.1*
CCCCCCCCN1C(=O)[C@@H](CC(=O)NCCCOC)C[C@@]2(C(=O)OC)C1=C[C@H](C1CCCC1)O[C@@H]2C	-1	-1	-1	x	1	x	x
COc1cccc(Nc2nnc(SCc3nc4ccccc4s3)s2)c1	1	7.0*	0	0	8	1	10*
O=C1C(c2ccnc3ccccc23)=C(O)c2ccccc21	3.3*	26*	3	1	16*	2	20*
Cc1cc(C)c2nc(/N=C(\N)NC(=O)Nc3ccccc3)nc(C)c2c1	-2	-4	-1	-1	-1	x	x
COc1ccc(NS(=O)(=O)NC(=O)c2c(C)n(C)c3ccccc23)cc1	0	7.3*	0	-1	6	0	1
CCOC(=O)c1sc2nc(-c3ccccc3)ccc2c1N	0	9.0*	4.3*	2	24*	2	11*
Cc1ccc(C(=O)Nc2cccc3cccnc23)cc1C	1	9.7*	0	1	5	1	8.8*
COc1ccc(C(C)C)cc1S(=O)(=O)Nc1cccnc1	0	-1	3	0	-1	x	x
C=C(C)C1CC=C(C)/C(=N/NC(=O)c2cccs2)C1 (configuration not stated)	0	-1	0	4	6	x	x
N/C(Cc1ccc(Cl)cc1Cl)=N\OC(=O)Cc1cccs1	-1	3	0	1	3	x	x
COC(=O)C1=C(C)N(C)C(=NCc2ccc(C(F)(F)F)cc2)NC1c1ccc(Cl)cc1 (configuration not stated)	-1	-1	0	x	-2	x	x
Cc1ccc(NC(=O)C(C)N2C(=O)c3ccccc3S2(=O)=O)cc1Cl (configuration not stated)	-1	2	2	0	0	x	x
O=C1Nc2ccccc2SC1c1ccccc1 (configuration not stated)	-1	-2	0	0	0	x	x
CCOC(=O)c1ccc2[nH]c(C)c(C)c2c1	-1	1	2	0	7	x	x
COc1ccc2nc3sc(C(=O)NCCCN4CCc5ccccc5C4)cc3cc2c1	1	8.0*	2	-1	4	0	6.8*
CCC(=O)Oc1ccc(-c2cnc3ccccc3n2)cc1	1	7.1*	3	1	11*	2	10*
O=C(NC(=S)Nc1cc([N+](=O)[O-])ccc1O)C1CC1	-1	9.6*	0	0	3	0	1
Cc1ccc(S(=O)(=O)N(CC(=O)c2ccc(Cl)cc2)C(=O)N2CCN(C)CC2)cc1	-1	0	0	0	0	x	x
O=C(Nc1cccnc1)c1ccc(C(=O)Nc2cccnc2)cc1	-1	0	0	1	0	x	x
COc1ccc(NC(=O)CSc2nc(N)c(C#N)cc2C#N)cc1	-2	0	-2	-1	0	x	x
CCOc1ccc(N=Cc2ccc3ccccc3c2)cc1	-1	3	1	0	-2	x	x
N#CC1(c2ccccc2)CCCN1C(=O)c1ccccc1Br (configuration not stated)	0	10*	0	0	-1	0	2
